The list is not random: actives were taken first. Their share in the collection is about 7.5%.
SMN2 splice up: enhancers of SMN2 splice variant expression; AID 1458; HEK293 SMN2-luciferase splicing reporter, luminescence, 30-36 h; Potency, µM (series often up to 46.1 µM), for inactives: top-dose activity change, positive = activation, hits mostly activators; hit rate 2.8% among 210,000; further: % of control where 0% means no effect; nearly all actives have a fitted effect of over 55% in size
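HEK293 cells carry an SMN2 minigene-luciferase reporter in which exon 7 inclusion puts luciferase in frame. Cells were seeded at 2000 cells/well, attached for 10-12 hours, then exposed to compounds for 30-36 hours at 37C before ONE-Glo luminescence.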
NPC1 prom act: activates the NPC1 promoter. Potency, µM (highest dose often 9.22 µM), without a hit: at the highest dose activation, hits mostly activators. AID 485313. hit rate 2.4% among 320,000. Huh7 NPC1 promoter luciferase reporter, 24 h; further: % of control where 0% means no effect; nearly all actives have a fitted effect of over 60% in size
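Readout is luciferase luminescence, reflecting NPC1 promoter activation in stably transfected Huh7 cells after 24 h compound exposure at 37 °C in reduced-serum medium with 10% FBS.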
FLuc counter: counter-screen for miR-21 project: firefly luciferase inhibitors or activators; Potency, µM (top dose mostly 57.5 µM), without a hit: at the highest dose activity change, negative = inhibition, most hits filed as inhibitors; P08659; purified FLuc, Km substrates, luminescence inhibition; hit rate 6.9% among 360,000;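 further: plate controls were vehicle for no effect and reference inhibitor for full effect; nearly all actives have a fitted effect of over 55% in size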
Target sequence (P08659 whole entry, looked up): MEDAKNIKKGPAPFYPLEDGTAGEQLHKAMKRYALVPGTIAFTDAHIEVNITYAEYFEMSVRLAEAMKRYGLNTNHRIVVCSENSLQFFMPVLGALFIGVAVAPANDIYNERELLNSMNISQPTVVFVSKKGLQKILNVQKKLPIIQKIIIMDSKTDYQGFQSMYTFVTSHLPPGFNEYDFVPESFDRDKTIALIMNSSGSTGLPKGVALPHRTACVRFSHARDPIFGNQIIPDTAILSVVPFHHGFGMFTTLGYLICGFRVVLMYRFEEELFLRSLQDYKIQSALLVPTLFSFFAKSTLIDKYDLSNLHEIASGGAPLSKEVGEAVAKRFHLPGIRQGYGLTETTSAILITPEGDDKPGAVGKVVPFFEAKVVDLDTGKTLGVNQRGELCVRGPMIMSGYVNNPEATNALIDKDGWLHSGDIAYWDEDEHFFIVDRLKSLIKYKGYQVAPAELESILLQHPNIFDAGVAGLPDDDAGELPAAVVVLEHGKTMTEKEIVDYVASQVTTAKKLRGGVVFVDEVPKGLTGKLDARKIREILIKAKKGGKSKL
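Purified P. pyralis luciferase, 10 nM final, with Km-level 10 uM D-luciferin and 10 uM ATP in 50 mM Tris acetate pH 7.5, 10 mM Mg acetate, 0.01% Tween-20, 0.05% BSA; 6-point qHTS titration about 60 µM downward; luminescence read.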
KinaseGlo FLuc: blocks Kinase-Glo luciferase, a counter-screen artifact; Q27757; Kinase-Glo luciferase, ATP luminescence, 8 min; Potency, µM (doses to about 38.3 µM), inactives show top-dose activity change, negative = inhibition, usual class: inhibitors; hit rate 0.28% among 200,000; further: on the % scale 0 is the no-effect control and ±100 the full control effect; nearly all actives have a fitted effect of over 60% in size
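Luminescence was the read-out, taken after 8-minute incubation at ambient temperature. Luciferase turned over luciferin with 10 uM ATP in imidazole pH 7.2 buffer containing KCl, MgCl2, Tween 20 and BSA.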
Rab9 prom act: activates the Rab9 promoter; Huh7 Rab9 promoter-luciferase reporter, luminescence, 24 h; Potency, µM (doses to about 9.22 µM), for inactives: at the highest dose activation, negative = inhibition, most hits filed as activators; hit rate 2.8% among 320,000; AID 485297; further: % of control where 0% means no effect; nearly all actives have a fitted effect of over 60% in size
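Cells were plated at 1500 per well in reduced-serum medium with 10% FBS and left 2 h. Compound in DMSO was then added for 24 h at 37 °C. Reporter signal was read by luminescence after 10 min with luciferase detection reagent.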
ELG1 genotoxic: genotoxicity induction in ELG1-luciferase HEK293T cells | HEK293T ELG1-luciferase reporter, luminescence, 16 h | Potency, µM (titrated, usually from 46 µM), without a hit: top-dose activity change, positive = activation, usual class: activators | hit rate 1.3% among 330,000 | AID 504466; further: % of control where 0% means no effect; nearly all actives have a fitted effect of over 60% in size
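Luminescence read-out: rising ELG1-luciferase signal, reflecting elevated ELG1 protein under genetic stress, flags genotoxic compounds. Cells were treated for 16 hr at 37 °C before ONE-Glo detection.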
The depositor's hits bear a star; ? = inconclusive; . = no result shown; [ ] = another dose, or the depositor's remark. The call rests on the fitted dose curve; in most records, active means well fitted curve in the direction sought with a large enough effect; inconclusive means small, poorly fitted or top-dose-only effect, or another doubt; inactive means no such curve, though single readings can be large; an effect the other way counts as inactive or inconclusive. Potency means the concentration at half of the fitted maximal effect.

SMILES | SMN2 splice up | NPC1 prom act | FLuc counter | KinaseGlo FLuc | Rab9 prom act | ELG1 genotoxic
CN(CC(=O)Nc1ccccc1Br)C(=O)CCC1CCCC1 | . | ? | 19µM* | . | ? | ?
Cc1ccc2oc3c(c(=O)c2c1)C(c1cccc(O)c1)N(Cc1ccccc1Cl)C3=O (stereo not drawn) | -5% | . | 1% | . | . | .
CCC(=O)Nc1ccc2ccccc2c1 | 29% | 4% | ? | -3% | 1% | 13%
CCC(=O)NCCc1nc2cc(NC(=O)c3ccco3)ccc2n1C | . | ? | 17µM* | . | ? | ?
C=C(C)Cc1c(C)c(C#N)c2[nH]c3ccccc3n2c1=O | . | -3% | -5% | . | 3% | -7%
O=C(Nc1ccc2ccccc2c1)c1ccc(Br)o1 | . | 3.5µM* | 5.4µM* | . | 3.5µM* | ?
CC(Cc1cnccn1)NC(=O)c1cc(COc2ccc(F)cc2F)on1 (stereo not drawn) | . | -1% | -11% | . | -8% | 0%
O=C(Nc1nc(-c2ccccc2)cs1)c1cccs1 | . | ? | 8.5µM* | . | 3.5µM* | 4%
CCOc1ccc(-c2nc(CSCC(=O)N3CCN(c4cccc(C(F)(F)F)c4)CC3)c(C)o2)cc1 | . | . | -3% | . | . | .
CC(=O)Oc1ccc(NC(=O)CSc2ccccc2)cc1 | ? | 28% | ? | -2% | 18% | 15µM*
O=C(Nc1ccc2c(c1)OCO2)C1CCCN1C(=O)Nc1cccc(F)c1 (stereo not drawn) | -4% | -3% | -2% | -1% | 13% | -3%
O=C(CCc1nc2ccccc2[nH]1)NCc1ccc2c(c1)OCO2 | -5% | 1% | -1% | -1% | -1% | 1%
Cc1nnc(C)n1/N=C/c1cccc([N+](=O)[O-])c1 | 2% | -8% | -2% | -1% | -1% | 3%
N#Cc1ccc(/C=N/NC(=O)c2ccccc2F)cc1 | ? | 23% | ? | -2% | 10% | ?
O=C(N/N=C1\CCc2ccccc21)c1ccc(O)cc1 | 18µM* | 2.8µM* | 7.6µM* | -27% | 2.8µM* | 4.6µM*
N#CC1(C#N)CC(C=O)=C(N)C1(C#N)CC(=O)C12CC3CC(CC(C3)C1)C2 (stereo not drawn) | -6% | -4% | -4% | 1% | -11% | -7%
COc1cccc([C@@H]2Oc3ccc(OC)cc3C(=O)[C@H]2OC(=O)N[C@H]2CCCc3ccccc32)c1 | -3% | . | . | -1% | . | .
CCOC(=O)c1[nH]c(C)c(C(=O)/C=C/c2ccc(C(=O)O)cc2)c1C | . | 6% | 13µM* | . | -3% | 22%
O=C1COc2ccc(C(=O)COC(=O)c3ccco3)cc2N1 | . | 0% | 12µM* | . | -1% | 1%
COc1cc2ccccc2cc1C(=O)Nc1cccnc1 | 13µM* | ? | 11µM* | 1% | ? | 8.2µM*
Oc1ccccc1-c1nnc(-c2ccc(C(F)(F)F)cc2)o1 | 4% | 7% | ? | -7% | 6% | ?
Cc1cc(=O)[nH]c2c1c(-c1ccccc1)nn2C | . | -3% | 2% | . | -6% | 5%
CCN(CC)C(=O)c1ccc2c(c1)N(Cc1ccc(C(F)(F)F)cc1)C(=O)c1ccccc1S2 | -10% | . | ? | . | . | .
COc1ccc2nc(NC(=O)c3ccccc3F)sc2c1 | . | 0.45µM* | 0.34µM* | . | 0.32µM* | ?
Cc1ccc(Nc2ncnc3c2cnn3-c2ccccc2)c(C)c1 | . | . | 19µM* | . | . | .
SMILES | SMN2 splice up | NPC1 prom act | FLuc counter | KinaseGlo FLuc | Rab9 prom act | ELG1 genotoxic
COc1ccccc1Oc1ncnc2c1cnn2-c1ccccc1 | 13µM* | ? | 12µM* | 1% | 4µM* | ?
COc1ccc(-c2cc(C(=O)N3CCCC3)no2)cc1 | . | 0.4µM* | 1.2µM* | . | 0.63µM* | 2.9µM*
Fc1ccc(-c2csc(-c3ccncc3)n2)cc1 | -9% | 23% | ? | 1% | 17% | -8%
CCCCCCCCN[C@@H](C)[C@H](O)c1ccc(SC(C)C)cc1 | 5%[20.6 µM] | . | . | 4%[17.1 µM] | . | .
Cc1cc(C(=O)CSc2nc3ccccc3n2CCC#N)c(C)n1Cc1cccs1 | ? | 25% | ? | 2% | ? | 8.2µM*
COc1cccc(CNC(=O)c2c(C)nn(-c3ccc(F)cc3)c2-n2cccc2)c1 | . | . | -19% | . | . | .
Cc1cc(C(=O)CN2C(=O)C(=O)N(Cc3ccccc3)C2=O)c(C)n1-c1ccccc1F | -1% | 0% | 19µM* | 4% | -3% | 2%
CCCC(=O)Nc1cc(-c2nc3cccnc3s2)ccc1C | . | . | 9.5µM* | . | . | .
CCOc1ccc(N=C(NN)c2ccc3ccccc3n2)cc1 | 15% | 29% | 11µM* | -1% | ? | ?
CCC1CN(C(=O)N2CCC(C(=O)NCCc3ccc(Cl)cc3)CC2)c2ccccc2O1 (stereo not drawn) | . | . | -8% | . | . | .
CCOc1ccc(Cc2nc(N)nc(N)n2)cc1 | -34% | -1% | 2% | -1% | -1% | 6%
Cc1ccc(Cl)cc1NC(=O)c1ccc2nc(CCc3ccccc3)oc2c1 | . | . | -11% | . | . | .
CN1CCN(C(=O)c2cc(COc3ccccc3)on2)[C@@H](c2ccccc2)C1 | . | 3.5µM* | 9.5µM* | . | 2µM* | 13µM*
Cc1ccc(C(=O)c2cnc3cc4c(cc3c2S(=O)(=O)c2ccccc2)OCCO4)cc1 | -85% | 14% | 1.7µM* | 4% | 13% | 11%
CC(=O)c1ccccc1OCC(O)Cn1c(CO)nc2ccccc21 (stereo not drawn) | 6% | . | 24µM* | . | . | .
Cc1ccccc1C(=O)NCCSc1ccccc1 | 13µM* | 3.5µM* | 9.5µM* | -6% | 2.8µM* | 7.3µM*
COc1ccc(OCc2cc(C(=O)NC(C)Cn3cncn3)no2)c(Cl)c1 (stereo not drawn) | . | ? | 12µM* | . | ? | ?
COc1cccc(-c2csc(NC(=O)Oc3ccccc3)n2)c1 | -6% | 25% | 12µM* | -9% | 1% | 21%
O=C(CSc1nnc(NC(=O)c2c(F)cccc2F)s1)NC1CC1 | . | -2% | -6% | . | -2% | 6%
CCOc1ccccc1Nc1ncnc2c1cnn2-c1ccc(C)cc1 | . | . | 15µM* | . | . | .
O=C(COC(=O)C1CC1)Nc1ccc(N=Nc2ccccc2)cc1 | 6.3µM* | 3.5µM* | ? | -5% | 0.63µM* | 21µM*
c1ccc(CN2CCN(c3cnc4ccccc4n3)CC2)cc1 | . | ? | 19µM* | . | ? | ?
CC(=O)c1cccc(NC(=O)c2cc(-c3ccc(F)cc3)on2)c1 | -12% | 21% | ? | -3% | 0% | 11%
Cc1ccnc(NC(=O)c2cccc(S(=O)(=O)N3CCCC3)c2)c1 | . | 14% | -14% | . | 24% | -1%
COc1cc(NC(=O)Cn2c(=O)ccc3cc(S(=O)(=O)N4CCCC4)ccc32)cc(OC)c1 | . | . | -2% | . | . | .
Cc1cc(NC(=O)COC(=O)c2ccccc2Cl)no1 | . | . | . | . | . | -2%
O=C(CN1CCSc2ccccc21)N1CCN(c2cccc(Cl)c2)CC1 | . | . | -10% | . | . | .
COc1ccc(S(=O)(=O)N(CCc2ccccc2)CC(=O)Nc2cc(C)ccc2C)cc1 | -11% | . | 2% | . | . | .

High-throughput results as filed in PubChem.
